In PubChem BioAssay AID1347046 (National Center for Advancing Translational Sciences (NCATS), 2019) one finds Potency data, which are given here for 25 molecules.

About 940 (67%) of roughly 1,400 compounds were called active. Inconclusive results (about 27%) are left out. The call rests on the fitted dose curve. The set was probably picked from earlier hits. The list is a sample of the results.
Potency means the concentration at half of the fitted maximal effect.

Atrial natriuretic peptide receptor 2 (Homo sapiens), sequence (P20594 whole entry, looked up): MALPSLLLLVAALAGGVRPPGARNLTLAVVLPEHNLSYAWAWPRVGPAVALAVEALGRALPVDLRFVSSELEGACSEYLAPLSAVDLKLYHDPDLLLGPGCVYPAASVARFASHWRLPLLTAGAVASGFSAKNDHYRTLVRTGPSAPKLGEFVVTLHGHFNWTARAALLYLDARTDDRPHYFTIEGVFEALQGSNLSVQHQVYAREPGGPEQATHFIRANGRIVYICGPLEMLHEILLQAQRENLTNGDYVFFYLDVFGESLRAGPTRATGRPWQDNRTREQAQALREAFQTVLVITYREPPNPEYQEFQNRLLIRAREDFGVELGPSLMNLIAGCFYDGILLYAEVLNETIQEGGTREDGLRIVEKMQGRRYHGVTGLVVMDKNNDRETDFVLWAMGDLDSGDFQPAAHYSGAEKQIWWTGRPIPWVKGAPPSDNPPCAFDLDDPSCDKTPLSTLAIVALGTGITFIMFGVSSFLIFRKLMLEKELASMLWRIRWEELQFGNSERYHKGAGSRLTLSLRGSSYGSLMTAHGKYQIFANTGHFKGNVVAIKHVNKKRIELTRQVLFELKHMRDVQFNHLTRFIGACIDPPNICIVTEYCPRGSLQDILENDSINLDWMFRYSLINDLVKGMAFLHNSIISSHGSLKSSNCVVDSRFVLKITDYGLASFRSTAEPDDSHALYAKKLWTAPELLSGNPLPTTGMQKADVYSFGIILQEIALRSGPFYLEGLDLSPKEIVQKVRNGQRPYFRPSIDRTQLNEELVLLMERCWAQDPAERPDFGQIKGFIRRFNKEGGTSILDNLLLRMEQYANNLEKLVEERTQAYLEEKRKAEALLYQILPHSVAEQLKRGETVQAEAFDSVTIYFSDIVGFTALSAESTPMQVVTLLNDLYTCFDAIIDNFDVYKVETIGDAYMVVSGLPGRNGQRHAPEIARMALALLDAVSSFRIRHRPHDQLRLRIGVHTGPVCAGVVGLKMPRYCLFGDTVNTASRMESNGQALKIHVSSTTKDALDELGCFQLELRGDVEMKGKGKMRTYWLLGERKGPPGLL

This assay concerns the target Atrial natriuretic peptide receptor 2 (Homo sapiens) (UniProt P20594). Put plainly: Natriuretic polypeptide receptor (hNpr2) antagonism - Subtype selectivity assay. Further: nearly all actives have a fitted effect of over 70% in size. To be noted: HEK293 hNpr2 GloSensor cGMP luminescence, CNP-stimulated; series mostly up to 57.6 µM. The method, then:
F. Fan, B. F. Binkowski, B. L. Butler, P. F. Stecha, M. K. Lewis, K. V. Wood, Novel genetically encoded biosensors using firefly luciferase. ACS Chem Biol 3, 346-351 (2008).
PROTOCOL TABLE (as described by Inglese J, Shamu CE and Guy RK. 2007) SEQUENCE No. (e.g., 1, 2, 3, etc.); PARAMETER (e.g., Cells, Incubation, Reagent, etc.); VALUE and DESCRIPTION. 1. Cells. Seed 1500 HEK293 cGMP-sensor cells expressing hNpr2 per well in 4uL into Greiner 1536-well white/solid bottom high base, TC plates. 2. Incubation. Incubate plated cells at 37C in 5% CO2, 95% RH overnight. 3. Reagent. Add 1uL per well GloSensor reagent from Promega (2% final concentration) or CO2 independent media vehicle control to respective columns of Greiner 1536-well plates. 4. Incubation. Incubate plated cells at ambient temperature for 2 h., protect from light. 5. Compounds. Library compounds and DMSO vehicle control added at 23nL per well, transferred by Pin Tool. 6. Incubation. Incubate plated cells for 30 min. at ambient temperature, protect from light. 7. Detector. GloSensor baseline pre-read luminescence measured using CCD-based camera (Viewlux). 8. Compound. Add 1uL of hNppC peptide to 1 nM final concentration to stimulate hNpr2 or CO2 independent media as vehicle control. 9. Incubation. Incubate treated cells at ambient temperature for 20 min., protect from light. 10. Detector. GloSensor post-hNppC luminescence measured using CCD-based camera (Viewlux). NOTES (numbers refer to Sequence numbers above) 1. HEK293 cells expressing hNpr2 and GIP/pGS-40F were grown to 85-95% confluence (48-72 h) in T175 culture flasks (CO2 independent media supplemented with 10% FBS, 1% Pen/Strep antibiotics, and 1 ug/mL puromycin). Trypsinize and harvest cells from T175 culture flasks and filter through 40 um cell strainer. Cells counted with Invitrogen Countess (30,000,000 - 50,000,000 cells/flask). Cells diluted to a final concentration of 375 cells/uL in CO2 independent media and a Millipore multidrop used to dispense 1500 cells per well (4uL/well) into 13 1536-well Greiner White/Solid bottom, high base tissue-culture treated (TC) plates and one Aurora 1536-well Black/Clear bottom, low base, TC plate (for visual inspection of cell health throughout the duration of the assay). 2. Cells incubated for 24 h. at 37C in 95% RH incubator with metal lid having gas-exchange holes. 3. Prepare GloSensor Reagent (Promega): Reconstitute GloSensor luciferase substrate by adding 8.2mL Hepes buffer to 250mg substrate, mix well, protect from light and stored at -80C. Prepare a fresh 12% GloSensor solution in CO2 independent supplemented plating media (see above). Mix well and store at ambient temperature, protected from light. 1uL 12% GloSensor Luciferase Reagent added (2% final concentration) to respective columns of 13 x 1536-well Greiner plate with BioRaptr, 1uL CO2 independent plating media added to respective columns as vehicle control with BioRaptr. 4. Cells incubated for 2 h. at ambient temperature, protected from light with metal lid having gas-exchange holes. 5. 23nL of library compounds or DMSO vehicle control transferred to 13 Greiner white/solid bottom high base, TC plates in 11 interplate 1:3 titrations (see Yasgar, A. et al. 2008) with Pintool. 6. Cells incubated for 30-50 min. at ambient temperature protected from light with metal lid having gas-exchange holes. 7. Read cellular baseline GloSensor luminescence in presence of test library compounds on the ViewLux [Exposure = 10 s.; Gain = High; Speed = Slow; and Binning = 2X.] 8. hNppC peptide agonist solution prepared at 1 mM (in H2O) stock concentration. From this a working dilution was prepared at 6 nM in CO2 Independent media. 1uL of 6 nM hNppC agonist (1 nM final concentration) or CO2 Independent media vehicle control dispensed into respective columns of 13 x Greiner 1536-well white/solid bottom, tissue culture plates with BioRaptr. 9. Cells incubated for 20 min. at ambient temperature, protected from light with metal lid having gas-exchange holes. 10. […]
In the case of `COc1ccc(OCC2(C)COc3ccc(C(=O)Nc4cccnc4)cc3N2)cc1` (stereo not given), the Potency is 35.3 µM (active).

On to `O=c1[nH]c(C2CCCN(Cc3ccccn3)C2)nn1-c1ccc(Cl)cc1` (stereo not given), for which the Potency was 10.9 µM (active).

As for `O=C(NCc1nnc2cc(-c3nc(C4CC4)no3)ccn12)c1ccc(F)cc1Cl`, the Potency is 13.7 µM (active).

As for `O=C(c1ccccn1)N1CC(Oc2ccc(-c3noc(C4CC4)n3)cc2)C1`, the Potency is 19.3 µM (active).

Take `CC1(C(=O)NCc2ccc3c(c2)OCO3)CCc2cnc(NCc3ccccc3)nc21` (stereo not given): the Potency was 35.3 µM (active).

`COc1ccccc1Nc1cnc2ccc(N(C)Cc3cccnc3)nn12`: the Potency was 28 µM (active).

In the case of `O=C1Nc2ccccc2CN(Cc2ccccc2)C12CCNCC2`, the Potency is 17.2 µM (active).

In the case of `CN(Cc1csc(-c2ccccc2)n1)c1cc(C2CC(O)C2)nc(N)n1` (stereo not given), the Potency was 3.85 µM (active).

On to `COc1ccc(C(=O)N2CCC(n3cc(-c4nc(C(C)C)no4)nn3)CC2)cc1F`, for which the Potency result was “inactive”.

As to `Cc1cc(N2CCCC(Cn3cc(Cc4ccccc4)nn3)C2)nc(N)n1` (stereo not given), the Potency was 9.68 µM (active).

In the case of `Cc1cccc(CN2CCc3nc(C(=O)Nc4ccc(Cl)cc4)oc3CC2)c1`, the Potency is 12.5 µM (active).

With `COc1cccc(-c2noc(CC3CCN(C(=O)c4ccc(F)cc4)CC3)n2)c1`, the Potency was 6.11 µM (active).

Take `Cc1nc(-c2ccncc2)ncc1C(C)Nc1ncnc(C)c1C` (stereo not given): the Potency is 17.2 µM (active).

For `COc1cccc(CNC(=O)Cn2c(N(C)Cc3ccccc3)nc(C)cc2=O)c1OC`, the Potency is 27.3 µM (active).

In the case of `COc1ccc(CCNC(=O)c2noc(-c3ccc(C)cc3)n2)cc1OC`, the Potency is 21.7 µM (active).

Consider `Cc1c[nH]c(CN2CCCC(CCc3ccc(F)cc3F)C2)c(C)c1=O` (stereo not given), for which the Potency was 3.85 µM (active).

`O=C(c1ccc(F)cc1F)N1CCN(c2cc(-c3ccc(Cl)cc3)[nH]n2)CC1`: the Potency was 19.3 µM (active).

Regarding `Cc1noc(C)c1-c1cc(-c2ccccc2Oc2ccccc2)cn2cncc12`, the Potency is 11.1 µM (active).

Consider `COc1cccc(NC(=O)Cn2c(N(C)Cc3ccccc3)nc(C)cc2=O)c1`, for which the Potency is 12.2 µM (active).

As to `COc1ccc(C2Cn3nnc(C(=O)N4CCN(C(=O)c5cccc(Cl)c5)CC4)c3CO2)cc1` (stereo not given), the Potency is 15.3 µM (active).

As for `CCc1ccc(C(=O)N2CCN(c3cc(-c4ccc(F)cc4)[nH]n3)CC2)cc1`, the Potency was 21.7 µM (active).

For the molecule `CCN(CCCNC(=O)c1nnn2cc(-c3ccccc3)[nH]c(=O)c12)c1ccccc1`, the Potency entry was “inactive”.

`CN1CCN(C(=O)C(C)(C)Oc2nn(Cc3cccc(Cl)c3)c3ccccc23)CC1`: the Potency was 19.8 µM (active).

For the molecule `COc1ccc(CN2C(=O)CO[C@H]3CN(Cc4ccc5c(c4)OCO5)C[C@H]32)cc1`, the Potency was 31.4 µM (active).

For the molecule `O=C(c1cc(F)ccc1Cl)N1CCN(c2cc(-c3ccc(F)cc3)[nH]n2)CC1`, the Potency was 24.3 µM (active).
